Screening results (PubChem)
This is a sample that favours compounds with a hit; in the whole collection about 2.4% have one here.
Cruzain Triton: cruzain (T. cruzi) inhibition with detergent | purified cruzain, Z-FR-AMC fluorescence, 0.01% Triton | hit rate 0.43% among 200,000 | Potency, µM, usual class: inhibitors | P25779; also: nearly all actives have a fitted effect of over 40% in size
Target sequence (P25779 123-467 limits assumed): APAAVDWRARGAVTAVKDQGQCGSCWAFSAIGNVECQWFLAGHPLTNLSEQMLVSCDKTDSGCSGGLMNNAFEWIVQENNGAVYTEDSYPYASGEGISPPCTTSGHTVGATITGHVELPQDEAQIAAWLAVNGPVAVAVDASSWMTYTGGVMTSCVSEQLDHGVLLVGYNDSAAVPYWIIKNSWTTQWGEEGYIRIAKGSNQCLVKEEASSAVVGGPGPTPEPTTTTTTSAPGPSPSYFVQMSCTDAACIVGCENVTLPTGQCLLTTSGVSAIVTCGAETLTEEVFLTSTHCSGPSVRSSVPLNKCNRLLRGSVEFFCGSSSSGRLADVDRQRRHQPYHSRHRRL
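Enzyme 1.5 nM, Z-FR-AMC 2 uM, NaOAc 100 mM pH 5.5, DTT 5 mM, Triton X-100 0.01%; 15 min RT compound preincubation; kinetic ex360/em450, 60 s delta.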
Cruzain noTriton: inhibitors of Trypanosoma cruzi cruzain without detergent | AID 1476 | purified cruzain, Z-FR-AMC fluorescence, no detergent | P25779 | hit rate 2.3% among 200,000 | Potency, µM, most hits filed as inhibitors; also: nearly all actives have a fitted effect of over 40% in size
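Purified cruzain at 1.5 nM, pre-incubated 15 min with compound at room temperature in 100 mM sodium acetate pH 5.5, 5 mM DTT, 0.00005% Triton X-100. Reaction started with 2 uM Z-FR-AMC; AMC fluorescence increase over 60 s gives rate.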
A number is an active result; ! = a repeat was not active. Calls follow the shape of the dose curve; as a rule, active = well fitted curve in the direction sought with a large enough effect; inconclusive = small, poorly fitted or top-dose-only effect, or another doubt; inactive = no such curve, though single readings can be large; an effect the other way counts as inactive or inconclusive.

COc1ccccc1CN1CCCC2(CCN(C(=O)c3ccco3)CC2)C1 was read as Cruzain Triton inactive and Cruzain noTriton inactive.
For Cc1ccc2c(CC(=O)Nc3ccc(N4CCN(C)CC4)cc3C)coc2c1 the results were Cruzain Triton inactive and Cruzain noTriton 25.1µM.
Oc1c(Cl)cc(Cl)cc1Cl was read as Cruzain Triton inactive.
Screening Cc1cccc2cc(C#N)c(SCC(=O)N3CCC(C)CC3)nc12 returned Cruzain Triton inactive and Cruzain noTriton inactive.
For COc1cc(NC(=S)NC(=O)c2ccc(C(C)(C)C)cc2)ccc1NC(=O)c1cccs1 the results were Cruzain Triton inactive and Cruzain noTriton 12.6µM.
Screening O=C(COC(=O)C(Cc1c[nH]c2ccccc12)NC(=O)c1ccc(Br)cc1)c1ccc(Cl)cc1 (stereo not given) returned Cruzain Triton inactive and Cruzain noTriton inconclusive.
`CSc1ccc(CCNC(=O)Cn2ncc3c(=O)oc4ccc(C)cc4c32)cc1` gave Cruzain Triton inactive and Cruzain noTriton inactive.
CCOC(=O)c1sc(NC(=O)COC(=O)CNC(=O)C2CCCCC2)c(C(=O)OCC)c1C was read as Cruzain Triton 2.2µM and Cruzain noTriton inactive.
CCOc1ccc(NC(=O)CCn2c(=O)c3cccn3c3cccnc32)cc1 was read as Cruzain Triton inactive and Cruzain noTriton inactive.
`CCc1ccc(Cc2cnc(NC(=O)c3ccc4c(c3)CC(c3ccccc3)OC4=O)s2)cc1` (stereo not given) gave Cruzain Triton inactive and Cruzain noTriton inconclusive.
COc1ccc(-c2nsc(NC(=O)c3cccc(OC)c3)n2)cc1 was read as Cruzain Triton inactive and Cruzain noTriton inactive.
For COc1cc(NC(=S)NC(=O)c2ccccc2C)ccc1NC(=O)c1cccs1 the results were Cruzain Triton inactive and Cruzain noTriton inactive.
Screening COc1ccc(CCC(=O)N2CCc3c([nH]c4ccccc34)C2c2ccc(F)cc2)cc1 (stereo not given) returned Cruzain Triton inactive and Cruzain noTriton inconclusive.
Screening CSc1ccc(C2c3[nH]c4ccccc4c3CCN2C(=O)CCC2CCCC2)cc1 (stereo not given) returned Cruzain Triton inactive and Cruzain noTriton 10µM.
Cc1ccc(C(=O)N2CCN(c3ccc(NC(=O)CSc4ccc(Cl)cc4)cc3)CC2)cc1 was read as Cruzain Triton inactive and Cruzain noTriton inactive.
`CC1CCN(C(=O)N2c3ccccc3Sc3ccccc32)CC1` gave Cruzain Triton inactive and Cruzain noTriton inactive.
Screening O=C(NC1CCN(C(=O)N2c3ccccc3Sc3ccccc32)CC1)c1ccccc1F returned Cruzain Triton inactive and Cruzain noTriton 20µM.
For CCCCOc1ccc(C(=O)NCC(=O)OC2CCOC2=O)cc1 (stereo not given) the results were Cruzain Triton 20µM and Cruzain noTriton inconclusive.
`COCCNc1ncnc2ccc(-c3c(C)noc3C)cc12` gave Cruzain Triton inactive and Cruzain noTriton inactive.
`CCC(=O)N1CCCc2cc(S(=O)(=O)N3CCC(C(=O)Nc4ccc(F)c(F)c4)CC3)ccc21` gave Cruzain Triton inactive and Cruzain noTriton inactive.
`CCCCCCN(C(=O)CCCCCN1C(=O)NC(c2ccc(-c3ccccc3)cc2)C(C(=O)OCc2ccccc2)=C1C)C(C(=O)NCCCC)c1ccc(-c2ccccc2)cc1` (stereo not given) gave Cruzain Triton inactive and Cruzain noTriton inconclusive.
`Cc1ccc(-c2c(C)cc3oc(=O)cc(-c4ccccc4)c3c2C)cc1` gave Cruzain Triton inactive and Cruzain noTriton inconclusive.
`CCCn1c(-c2ccc(F)cc2)nc2c(NCC(C)(C)CN(C)C)nc(C)nc21` gave Cruzain Triton inactive and Cruzain noTriton inactive.
`COc1ccccc1-c1cc(C(=O)Nc2ccc(F)cc2F)no1` gave Cruzain Triton inactive and Cruzain noTriton 13µM.
Cc1ccc(-c2csc(NC(=O)CCCc3cccs3)n2)cc1 was read as Cruzain Triton inactive and Cruzain noTriton 7.9µM.
Screening Cc1ccc(Cc2c(C)nc3nc(SCC(=O)NC4CCC(C)CC4)nn3c2C)cc1 (stereo not given) returned Cruzain Triton inactive and Cruzain noTriton inactive.
For CCOc1cc(/C=C2\CCC/C(=C\c3cc(Cl)c(O)c(OCC)c3)C2=O)cc(Cl)c1O the results were Cruzain Triton inactive and Cruzain noTriton 12.6µM.
`N#C/C(=C\c1cn(Cc2ccccc2F)c2ccccc12)C(=O)NCc1ccco1` gave Cruzain Triton inactive and Cruzain noTriton inactive.
`O=C(CCc1ccccc1)N1CCc2c([nH]c3ccccc23)C1c1ccc(Cl)cc1` (stereo not given) gave Cruzain Triton inactive and Cruzain noTriton inconclusive.
Screening O=C(N/N=C\c1ccc(-c2ccccc2[N+](=O)[O-])o1)C1COc2ccccc2O1 (stereo not given) returned Cruzain Triton inactive and Cruzain noTriton inconclusive.
